Reference: PubChem BioAssay AID1458 (National Center for Advancing Translational Sciences (NCATS), 2008)
The campaign covered roughly 210,000 compounds. About 5,900 (2.8%) were called active. Not shown: some 5% with an inconclusive outcome. The call rests on the fitted dose curve; in most records, active means well fitted activation curve with a large enough effect; inconclusive means small, poorly fitted or top-dose-only effect; inactive means no such curve, though single readings can be large or run the other way. For the sample, actives were picked, then their nearest neighbours and some compounds at random.

Experiment: qHTS Assay for Enhancers of SMN2 Splice Variant Expression; further: nearly all actives have a fitted effect of over 55% in size
Conditions: HEK293 SMN2-luciferase splicing reporter, luminescence, 30-36 h; series mostly up to 46.1 µM
Outline: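 qHTS luciferase splicing reporter: luminescence rises when SMN2 exon 7 is included in transfected HEK293 cells. Compound exposure lasted 30-36 h at 37C, with 4.5 mM final sodium butyrate as control, followed by a ONE-Glo read.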
Potency means the concentration at half of the fitted maximal effect.

Potency, inactive:
Cc1ccc(S(=O)(=O)N(Cc2nc(-c3ccc(Cl)cc3)no2)C2CCCCC2)cc1, CCN(CC)S(=O)(=O)c1ccc2c(c1)c(=O)c(C(=O)N1CCN(c3cccc(Cl)c3)CC1)cn2C, Cc1nonc1NC(=O)CSc1nc2ccccc2cc1C#N, Cc1ccc(-c2nc3ccccc3[nH]2)cc1NC(=O)c1sc2ccccc2c1Cl, CCOc1ccc(Nc2c(S(=O)(=O)c3ccccc3)cnc3ccccc23)cc1, Cc1ccc(S(=O)(=O)NCCN2CCOCC2)cc1C, COc1ccc(C(=O)n2nc(-c3ccc(C)cc3)nc2N)cc1OC, O=C(CSc1ccsc1[N+](=O)[O-])N1CCCCC1, O=C(Nc1cccc(-c2nc3ncccc3o2)c1)c1ccco1, COc1ccc(NC(=O)C(=O)NCc2ccco2)cc1, CCOc1ccc(CCNC(=O)Cn2nc(CC)n3c(cc4sc(CC)cc43)c2=O)cc1OCC, COc1ccc(CCNC(=O)c2cc(-c3ccc4c(c3)OCO4)on2)cc1OC, COC(=O)c1ccc(Cc2ccccc2)o1, Cc1ccc(SCC(=O)Nc2ncc(C)s2)cc1, Cc1c(NC(=O)Nc2ccc(F)c(Cl)c2)c(=O)n(-c2ccccc2)n1C, COc1ccc(/C=C/c2noc(-c3ccccc3O)n2)cc1OC, Cc1ccc(S(=O)(=O)N2CCc3cc(C(=O)Nc4ccc(Cl)cc4C)ccc32)cc1, Cc1cnc(C(=O)OCC(=O)N2CCc3ccccc32)cn1, CC(C)(C)c1ccc(/C=C/C(=O)NC2CCS(=O)(=O)C2)cc1 (configuration not stated), COc1ccccc1C(=O)n1nc(-c2ccccc2)nc1N, O=C(O)Cc1ccc(NC(=O)c2cccs2)cc1, CC(=O)C1C(c2cccc(Oc3ccccc3)c2)NC(=O)NC1(O)C(F)(F)F (configuration not stated), COc1ccccc1Cc1nc(-c2ccc(C)cc2)no1, Cc1ccccc1-c1nc(CS(=O)(=O)CC(=O)Nc2cc(Cl)cc(Cl)c2)c(C)o1, CCc1ccccc1NC(=O)c1cc(-c2ccc3c(c2)OCO3)on1, NC(=O)Cc1nc2scc(-c3ccc(Cl)cc3)c2c(=O)[nH]1, CCCCOc1ccc(C(=O)N2CC(=O)Nc3ccc(Br)cc3C2c2ccc(F)cc2)cc1 (configuration not stated), CCCOC(=O)Nc1ccccc1C(N)=O, CCOc1ccc(CNCCSc2nnnn2C)cc1, CCOC(=O)c1ccc(NC2=CC(c3ccc(OCC)cc3)N(c3ccc(C(=O)OCC)cc3)C2=O)cc1 (configuration not stated), O=C(NCCCN1CCN(c2cccc(Cl)c2)CC1)c1nnc(Cc2ccc(F)cc2Cl)o1, O=C(CSc1nnc(-c2ccncc2)o1)NCc1ccc(Cl)cc1, CC(C)C(=O)Nc1cccc(NC(=O)c2ccc([N+](=O)[O-])cc2Cl)c1, COc1ccc(OC)c(/C=C/C(=O)OCC(=O)Nc2ccc3c(c2)OCCO3)c1, CC1CCC2(CC1)N=C(c1ccccc1)C(=O)N2CC(=O)Nc1ccc(F)c(Cl)c1 (configuration not stated), N#Cc1c(NC(=O)CCCl)sc2c1CCCCC2, O=C(NC(=O)N1CCOCC1)c1ccccc1, Cc1ccc(-c2csc(NNC(=O)c3ccccc3)n2)cc1, Cc1ccc(NC(=O)c2cccs2)cc1S(=O)(=O)N(C)C, Cc1nc2ccc(NC(=O)C(F)(F)F)cc2o1, N#Cc1ccc(CSc2nnc3ccccn23)cc1, CCOC(=O)c1sc2nc(SC)nc(-c3ccccc3)c2c1N, COC(=O)c1sccc1NC(=O)c1csc2c1CCCC2, Cn1nc(-c2ccccc2)c(-c2nc(-c3ccc(Cl)cc3)no2)c1Cl, CCCc1nnc(NC(=O)c2cc(OC)cc(OC)c2)s1, CCCCCn1c(CCCNC(=O)c2ccccc2OC)nc2ccccc21, CCOCCCNC(=O)c1c(NC(=O)Cc2coc3c(C)c(C)ccc23)sc2c1CCC2, Cc1ccc(SCCC(=O)Nc2cc(C)on2)cc1, COc1ccc(Cl)cc1NC(=O)Cn1c(=O)c2ccccc2n2nncc12, Cc1ccc(C)c(N2CCN(Cc3nnc(-c4ccccc4)o3)CC2)c1, COc1ccc(OCC(=O)Nc2nnc(-c3ccco3)s2)cc1, CC(C)CNC(=S)Nc1ccc(F)cc1, Cc1ccc(NC(=S)NC(=O)c2ccc(-c3ccccc3)cc2)c(C)c1, COc1ccc(N2CCN(C(=O)c3cn(C)c4ccc(S(=O)(=O)N5CCOCC5)cc4c3=O)CC2)cc1, O=C(c1ccc2c(c1)N(Cc1ccccc1)C(=O)c1ccccc1S2(=O)=O)N1CCCC1, Cc1ccc(-c2nn(CCC(=O)Nc3ccc(Cl)c(Cl)c3)c(=O)c3ccccc23)cc1, COc1ccccc1NC(=O)CSc1oc(-c2ccco2)nc1S(=O)(=O)c1ccc(Br)cc1, O=C(Nc1cccc(-c2nnc(-c3ccccc3)o2)c1)C1CCCO1 (configuration not stated), Cc1cc(C)nc(Nc2cc([N+](=O)[O-])ccc2C)n1, CCc1ccccc1NC(=O)c1ccc2c(c1)CCN2S(C)(=O)=O, COCC(=O)N1CCC2(CCCN(c3ccccc3)C2)CC1, O=C(Cn1c(=O)n(Cc2ccccc2)c(=O)c2sc3ccccc3c21)Nc1ccccc1F, Cc1ccc(-c2noc(CSc3nnc(-c4cccs4)n3C)n2)cc1, O=C(CCCn1c(SCC(=O)c2ccc(F)cc2)nc2ccccc2c1=O)NCc1ccco1, O=C(NC1(C(F)(F)F)N=C(c2ccccc2)N(C2CCCCC2)C1=O)c1ccccc1F (configuration not stated), O=S(=O)(Nc1ccccn1)c1ccc(Oc2ccccc2)cc1, O=C(NCc1ccccn1)c1c(O)c2c([nH]c1=O)CCCC2, CSc1ccc(/C=N\NC(=O)COc2ccc(Cl)cc2Br)cc1, Cc1ccc(-n2c(C)cc(C(=O)CN3C(=O)C(=O)N(C4CCCC4)C3=O)c2C)cc1, Cn1c(CC(=O)Nc2ccccc2)nnc1SCC(=O)c1ccccc1, Nc1ccc(C(=O)NCc2ccccc2)cc1, Cc1cccc(N2CCN(C3=C(c4ccccc4)C(=O)c4ccccc43)CC2)c1C, Cc1ccn2c(Nc3ccc4c(c3)OCCO4)c(-c3ccc(C)s3)nc2c1, Cc1cc(C)cc(OCC(=O)Nc2nc(-c3ccc(F)cc3)ns2)c1, O=C(Nc1ccc(Cl)cn1)Nc1cccs1, CCOc1ccc(/C=C(\C#N)c2nc3ccccc3c(=O)[nH]2)cc1OC, O=C(c1ccc(C(F)(F)F)cc1)N1CCC(c2nc(-c3ccc(S(=O)(=O)N4CCCC4)cc3)no2)CC1, COC(=O)c1ccc(NC(=O)c2cccc3c2C(=O)N(C2CCCCC2)C3)cc1, Cc1nc(SCCOc2ccc(Cl)cc2)[nH]c(=O)c1Cc1ccccc1, CN(c1ccc(C(=O)NCc2ccccn2)cc1)S(C)(=O)=O, O=C(Cc1cccc2ccccc12)NCCC1=CCCCC1, COc1ccc2[nH]c(=O)c(-c3noc(-c4ccc(F)cc4)n3)cc2c1, CCOc1nc(-c2ccc(OC)cc2)ccc1-c1noc(-c2cc(OC)c(OC)c(OC)c2)n1, Cc1ccc(S(=O)(=O)Nc2ccccc2CNc2c(C)n(C)n(-c3ccccc3)c2=O)cc1, COc1cc(OC)c(C2C=C(C(=O)O)Nc3ncnn32)cc1OC (configuration not stated), COc1ccc(CCNc2nc3c(-c4cccc(F)c4)nnn3c3ccccc23)cc1OC, CCOc1ccc(S(=O)(=O)Nc2ccc3oc4c(c3c2)CC(C)CC4)cc1 (configuration not stated), O=[N+]([O-])c1cc(Br)c(O)c(/C=N/Nc2nc3ccccc3s2)c1, Cc1cnc(NC(=O)CSc2c(Cl)cccc2Cl)s1

Potency, active:
Cc1cc(NC(=O)Cn2nc(C(F)(F)F)c3c2CCCC3)no1 14.1 µM, Cc1cc(-c2csc(N)n2)c(C)n1-c1ccccc1 12.6 µM, Cc1cc(NC(=O)CCC2COc3ccccc3O2)no1 (configuration not stated) 12.6 µM, O=C(CSc1cccc[n+]1[O-])c1ccc(-c2ccccc2)cc1 12.6 µM, O=[N+]([O-])c1ccccc1N/N=C1\CCc2ccccc21 11.2 µM, O=C1C(C=NCC2CCCO2)=C(O)c2ccccc21 (configuration not stated) 11.2 µM, CCOc1cccc(/C=C/c2ccc3ccccc3n2)c1OC(C)=O 1.58 µM, Cc1ccnc(NC(=O)c2ccc(NC(=O)c3ccco3)cc2)c1 10 µM, Cn1nnc2cc(C(=O)NCCC3=CCCCC3)ccc21 11.2 µM, COC(=O)c1cn(CC(=O)NCc2cccs2)c2ccccc12 22.4 µM, O=C(OC1CCOC1=O)c1ccc(-c2nc3ccccc3s2)s1 (configuration not stated) 12.6 µM, Cc1ccc2nc(-c3ccc(NC(=O)CN(C)S(=O)(=O)c4ccccc4)cc3)sc2c1 1 µM, O=C(c1cnn2ccccc12)N1CCc2ccccc21 11.2 µM, Cc1ccc(N)cc1-n1c(C)ccc1C 28.2 µM, CN1C(=O)/C(=C/C=C2\SCCN2C)OC1=S 12.6 µM, c1csc(-c2nc(-c3ccncc3)no2)c1 15.8 µM, COc1ccc(NC(=O)c2ccc(OC)cc2)cc1 11.2 µM, COc1ccc(C(=O)Nc2sc(C)c(C)c2CN2CCOCC2)cc1 12.6 µM, CSCc1ccc(C(=O)Nc2cc(C)cc(C)c2)cc1 12.6 µM, COc1ccc(/C=N/Nc2nc3ccccc3c(=O)[nH]2)cc1 12.6 µM, Cc1ccc2cc3cc(C(=O)N4CCCCCC4)oc3nc2c1 5.01 µM, Cc1cc(C)c(C#N)c(SCC(=O)Nc2ccccc2)n1 12.6 µM, O=C(CSC(=S)N1CCOCC1)c1ccccc1 0.794 µM
